In PubChem BioAssay (NCI):
Compounds without any hit were thinned out: in the full panel of roughly 79,000, 15% have a hit. Calls of active or inactive are those of the source. No stated cut-off is given here; in the data, active means growth inhibition above about 70%; inactive means the rest.

Columns and labels:
[1] = NCI Yeast Anticancer Drug Screen. Data for the rad50 strain (AID 155);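 further: 0% = growth of vehicle-only cultures of the same strain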; details: S. cerevisiae rad50 strain growth inhibition; at 50.0 µM; hits give high values
In short: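 Vehicle-treated cultures provide the reference for the growth inhibition reported for compound-exposed, repair-deficient yeast.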

[2] = NCI Yeast Anticancer Drug Screen. Data for the mec2-1 strain (AID 157); details: S. cerevisiae mec2-1 strain, at 50.0 µM, hits give high values
In short: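 Compounds were applied to mec2-1 yeast cells. Their growth was then compared with that of vehicle-treated cultures to give growth inhibition.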

[3] = NCI Yeast Anticancer Drug Screen. Data for the sgs1 mgt1 strain (AID 161);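 further: 0% = growth of cultures given vehicle only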; details: S. cerevisiae sgs1 mgt1 strain, at 50.0 µM, hits give high values
In short: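 Yeast cells carrying a defined DNA-repair defect were exposed to test compounds. Growth inhibition was measured relative to vehicle-treated controls.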

[4] = NCI Yeast Anticancer Drug Screen. Data for the cln2 rad14 strain (AID 165);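 further: 0% = growth equal to vehicle treated cultures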; details: S. cerevisiae cln2 rad14 strain, at 50.0 µM, hits give high values
In short: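 Strain: cln2 rad14 yeast, altered in cell cycle control and DNA damage repair. Read-out: growth inhibition vs vehicle.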

[5] = NCI Yeast Anticancer Drug Screen. Data for the bub3 strain (AID 167); details: S. cerevisiae bub3 mutant strain, at 50.0 µM, hits give high values
In short: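 Mutant yeast screening strain plus compound; vehicle-treated cultures serve as the 0% inhibition reference.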

[6] = NCI Yeast Anticancer Drug Screen. Data for the mlh1 rad18 strain (AID 175); details: S. cerevisiae mlh1 rad18 strain growth inhibition; at 50.0 µM; hits give high values
In short: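 A repair-deficient yeast strain is exposed to test compound, and growth is scored relative to vehicle-treated controls.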

Measured: growth inhibition

Cc1c(Cl)cccc1NC(=O)Nc1ccccc1
inactive: [1] -1.35% | [2] 3.3% | [3] -6.25% | [4] -8.1% | [5] 4.1% | [6] 7.65%

C/C=C/C(=O)Nc1cc(C(F)(F)F)ccc1Cl
inactive: [1] 26.6% | [2] -2.3% | [3] -44.5% | [4] 10.8% | [5] 1.4% | [6] 9.15%

NC1CCC2(O)c3ccccc3C2C1 (stereo unspecified)
inactive: [1] -0.95% | [2] 0.05% | [3] 22.2% | [4] 18.9% | [5] 5.7% | [6] 7.35%

CC1(O)C=CC(=O)C=C1
inactive: [1] 0.05% | [2] 6.75% | [3] -15.2% | [4] 1.95% | [5] -24.1% | [6] -7.6%

CCC(=O)Oc1ccc(C(C)(C)CC(C)(C)C)cc1
inactive: [1] 32.2% | [2] -8.85% | [3] 34% | [4] -7.05% | [5] 6.05% | [6] 51.7%

CCCCOC(=O)CNC(=O)OC(C)(C)C
inactive: [1] -4.5% | [2] 11.8% | [3] -10.1% | [4] -2.1% | [5] -3.25% | [6] -15.5%

IC1CCC2OC1CCC2I (stereo unspecified)
inactive: [1] 2.8% | [2] 1.75% | [3] -3.85% | [4] -8.35% | [5] -5.05% | [6] 11.8%

CCCCCCCC/C=C\CCCCCCCC(=O)N1CCN(C(=O)CCCCCCC/C=C/CCCCCCCC)C1
inactive: [1] 20.4% | [2] -13.3% | [3] 4.05% | [4] 16.4% | [5] 0.15% | [6] -8.35%

CCCCn1c(N)n[nH]c1=S
inactive: [1] 20.5% | [2] 8.55% | [3] 1.55% | [4] -52.5% | [5] -7.25% | [6] -5.9%

Cc1cccc(NC(=O)c2c(Cl)c(Cl)c(Cl)c(Cl)c2C(=O)O)c1C
inactive: [1] 9.8% | [2] 2% | [3] 2.6% | [4] -35.5% | [5] 5.8% | [6] 8.95%

CCC(O)(c1ccc(OC)cc1)C(O)(CC)c1ccc(OC)cc1 (stereo unspecified)
inactive: [1] 9.2% | [2] 2.05% | [3] 16.4% | [4] 7.8% | [5] 5.85% | [6] 4.9%

CCOC(=O)c1ccc(NC(=O)Nc2cc(C(F)(F)F)ccc2Cl)cc1
active: [1] 89.2% | [3] 92.9% | [4] 92.2% | [5] 86.7% | [6] 94%
inactive: [2] 28.3%

c1ccc(-c2ccc3c(c2)NCCN3)cc1
inactive: [1] -3% | [2] 9.35% | [3] -13.6% | [4] -4.35% | [5] 7.25% | [6] 21.4%

Cc1onc(-c2c(Cl)cccc2Cl)c1C(=O)SC1=NC(C)N2C(SC(=O)c3c(-c4c(Cl)cccc4Cl)noc3C)=NC(C)N12 (stereo unspecified)
inactive: [1] 26.6% | [2] 7.4% | [3] 11.3% | [4] 11.7% | [5] 18.6% | [6] 16.6%

Nc1nnc(-c2ccccc2)nn1
inactive: [1] 4.05% | [2] 4% | [3] 12.1% | [4] -1.15% | [5] 6.55% | [6] 9.25%

O=C(O)C1CC2C3CCC2C1C3=O (stereo unspecified)
inactive: [1] -8.8% | [2] -26.3% | [3] 23.1% | [4] 4.4% | [5] -2.8% | [6] -34.7%

CCOC(C)(C(=O)O)c1cccc2ccccc12 (stereo unspecified)
inactive: [1] -20.4% | [2] -11% | [3] -7.95% | [4] 0.4% | [5] -8.8% | [6] 14.8%

[Cl][Pt+2][Cl].[NH-]C1CCC1[NH-] (stereo unspecified)
inactive: [1] 4.7% | [2] -9.3% | [3] -12% | [4] -24.4% | [5] -4.1% | [6] 10.5%

C(=C\C(Sc1ccccc1)c1ccccc1)/NNC1=NC(c2ccccc2)C(c2ccccc2)=NN1 (stereo unspecified)
inactive: [1] -22.4% | [2] -8.6% | [3] -42.8% | [4] -4.35% | [5] -19.9% | [6] -3.55%

Cc1cc2nc3c(N)ccc(N)c3nc2cc1N
inactive: [1] 5.2% | [2] 4.3% | [3] -0.65% | [4] -17.6% | [5] -29.1% | [6] -7.7%

Nc1c(Br)cc(Br)cc1-c1cc(Br)cc(Br)c1N
inactive: [1] 3.65% | [2] 17% | [3] 10.4% | [4] 5.3% | [5] 13.4% | [6] 24.4%

C(CCN1CCOCC1)CN1CCOCC1
inactive: [1] -3.4% | [2] 4.5% | [3] 0.45% | [4] -4.1% | [5] -10.7% | [6] 1.15%

CC1CCCC(CCO)CC1 (stereo unspecified)
inactive: [1] 11.6% | [2] 5.8% | [3] 6.4% | [4] 0.1% | [5] 15.7% | [6] 6.3%

CS(=O)(=O)c1cc(=O)[nH]c(=O)[nH]1
inactive: [1] 0.55% | [2] 1.45% | [3] 18.2% | [4] 25.6% | [5] -0.9% | [6] 7.45%

COCCN(C)C(c1ccccc1)C(O)c1ccccc1 (stereo unspecified)
inactive: [1] 4.8% | [2] -12.9% | [3] 4.3% | [4] -37% | [5] 4.95% | [6] 4.1%

CC(=O)C(C)c1nc(=S)[nH]c(=S)[nH]1 (stereo unspecified)
inactive: [1] 11.4% | [2] 12.2% | [3] 22.4% | [4] 9.1% | [5] -1.35% | [6] 4.85%

O=c1[nH]cnc2oc(-c3ccccc3)nc12
inactive: [1] -0.3% | [2] -0.7% | [3] -6.35% | [4] -41.2% | [5] -15.8% | [6] 4.75%

CC(C)(C(N)=O)c1ccccc1
inactive: [1] -28.1% | [2] -3.85% | [3] 16.6% | [4] -28.4% | [5] -1.55% | [6] -5.05%

C/C(CC1SCCCS1)=C(/C)CC1SCCCS1
inactive: [1] -34.8% | [2] -38.6% | [3] -23.1% | [4] -5% | [5] 2.25% | [6] -45%

Cc1cccc(C)c1NC(=O)CCC/C(CC(=O)c1ccc(F)cc1)=N\NC(=O)C(=O)NN
inactive: [1] 20.2% | [2] 2.7% | [3] 2.4% | [4] -32.1% | [5] -4.9% | [6] 19.8%

O=S(c1ccc(O)cc1)c1ccc(O)cc1
inactive: [1] -24.2% | [2] -4.95% | [3] 0.55% | [4] 1.35% | [5] -1.1% | [6] -2.35%

Nc1ccc(C(=O)NN2C(=O)C(Cl)C2c2ccccc2Cl)cc1 (stereo unspecified)
inactive: [1] 45.2% | [2] 32.7% | [3] 27.9% | [4] 38.8% | [5] 38.3% | [6] 31.5%

CCOC(=O)c1c(O)c(Cc2ccccc2)c(=O)n2c1[nH]c1cc(C)c(C)cc12
inactive: [1] 26.6% | [2] 26.2% | [3] 12.2% | [4] 15.5% | [5] -0.95% | [6] -1%

CCC(O)(c1ccc(OC)cc1)C(c1ccccc1)c1ccccn1 (stereo unspecified)
inactive: [1] -1.3% | [2] -8.8% | [3] 6.5% | [4] -16.5% | [5] 2.8% | [6] -0.65%

Cc1cc(C)c(CCC(=O)O)c(C)c1
inactive: [1] 6.95% | [2] 4.8% | [3] -0.3% | [4] 6.6% | [5] -7.1% | [6] -1.25%

N#C/C(=C\c1ccccc1)c1ccc(F)cc1F
inactive: [1] 33.2% | [2] 30.6% | [3] 6.15% | [4] 6.55% | [5] 6.55% | [6] 9.7%

CCN(CC)CCC(=O)c1cnc(-c2ccccc2)nc1C
inactive: [1] 7.35% | [2] 35.1% | [3] 38.7% | [4] 2.5% | [5] 17.5% | [6] 20.1%

COc1cc([N+](=O)[O-])c(S(=O)(=O)O)cc1-n1nc(-c2ccccc2)n[n+]1-c1cc(S(=O)(=O)[O-])c([N+](=O)[O-])cc1OC
inactive: [1] -5.65% | [2] 4.15% | [3] -13.3% | [4] -22.7% | [5] -20.4% | [6] 16.2%

CC(C(=O)O)C(NC(=O)c1ccccc1)C(=O)O (stereo unspecified)
inactive: [1] 11.5% | [2] 5.35% | [3] 0.2% | [4] 16% | [5] 4.4% | [6] 13.4%

Nc1ccc(C(=O)OCCN2CCN(CCOC(=O)c3ccc(N)cc3)CC2)cc1
inactive: [1] 28.9% | [2] 13.4% | [3] 12.6% | [4] 16.2% | [5] 1.6% | [6] 28.4%

CCCCNCC(=O)O[C@]1(CC)C(=O)OCc2c1cc1n(c2=O)Cc2cc3ccccc3nc2-1
active: [1] 78%
inactive: [2] 66.8% | [3] 49.5% | [4] 28.8% | [5] 40.2% | [6] 62.2%
